# PubChem BioAssay
# Tested on: not listed separately
# Test: small-molecule binders of probe aInhba, primary screen, biochemical, small-molecule microarray, 635/667 nm fluorescence (AID 1148);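 further: score merges 667nm spot fluorescence with signal-to-noise for antibody binding to printed compounds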
# Details: higher = more signal
row,Structure (SMILES),composite z-score
1,CN(C)C(=O)[C@]1(Cc2ccccc2N=[N+]=[N-])N=C(c2ccc(OCCCO)cc2)O[C@@H]1c1ccccc1,0.0928
2,COC(=O)c1c(CC[C@@H](CO)NC(=O)N[C@@H](C)Cn2cc(C3(O)CCCCC3)nn2)oc(C(C)=O)c1C(=O)OC,0.225
3,O=C1C2C=CC(C(O)c3ccc(F)cc3)N(Nc3ccccc3F)C2C(=O)N1c1ccccc1 (configuration not stated),0.254
4,O=C(c1ccccc1)N1Cc2ccccc2[C@@H]2OC(c3ccc(OCCCO)cc3)=N[C@]2(Cc2ccccc2)C1=O,0.188
5,C=C(COC)/C(=C/C[C@H](OC(=O)c1ccncc1)c1ccc(OCCO)cc1)c1cnc2ccccc2c1,-0.0087
6,COCCOC(=O)N1C(=O)[C@@]2(c3cc(C#CCNC(N)=O)ccc31)[C@H](C(=O)NC[C@H](O)c1ccccc1)[C@H]1C(=O)O[C@H](c3ccccc3)[C@H](c3ccccc3)N1[C@@H]2c1ccccc1OCCO,0.801
7,COc1ccc([C@H]2C[C@H]3C(Br)=C[C@@H]2C(=O)[C@]32CO2)cc1,-0.0822
8,C=CCOC(=O)[C@@H]1[C@H]2C(=O)O[C@H](c3ccccc3)[C@H](c3ccccc3)N2[C@H](c2ccc(OCCOC(=O)[C@@H]3C[C@@H]4C(=O)N[C@@H](Cc5ccccc5)C(=O)N4[C@@H]3c3ccc(O)cc3)cc2)[C@@]12C(=O)Nc1ccc(I)cc12,0.0154
9,O=C1OCC=C[C@H]2OC34C=CCN(c5ccc6ccccc6c5)C(=O)[C@H]3N(CCCCCCO)C(=O)[C@@H]4[C@@H]12 (some centres not stated),-0.018
10,[N-]=[N+]=Nc1ccccc1C[C@]1(C(N)=O)N=C(c2ccc(OCCCO)cc2)O[C@H]1c1ccccc1,0.0516
11,O=C1OCCC/C=C\[C@H]2OC34C=CCN(Cn5nnc6ccccc65)C(=O)[C@H]3N(CCO)C(=O)[C@@H]4C12 (some centres not stated),0.8
12,COc1cc2c(cc1OC)CN(C(=O)[C@H]1[C@@H]3C(=O)O[C@@H](c4ccccc4)[C@@H](c4ccccc4)N3[C@@H](c3ccc(O)cc3)[C@]13C(=O)Nc1ccc(C#CC4=CCCCC4)cc13)CC2,0.288
13,Cc1ccc(S[C@]2(C(=O)NCC(C)C)CC(=O)N(Cc3cc(C(F)(F)F)cc(C(F)(F)F)c3)[C@@H]2c2ccc(CO)cc2I)cc1,0.0173
14,CCCC[C@@H]1C[C@H]1[C@@H](NC(=O)c1ccco1)c1ccc(C(=O)OC)cc1,-0.154
15,O=C1O[C@H](c2ccccc2)[C@H](c2ccccc2)N2[C@H]1[C@@H](C(=O)O)[C@]1(C(=O)Nc3ccc(C#CC4=CCCCC4)cc31)[C@H]2c1ccccc1OCCO,0.17
16,CC(=O)N1Cc2ccccc2C[C@@]2(COC(c3ccc(OCCCO)cc3)=N2)C1=O,0.407

# Molecular target: Torsin-1A (Homo sapiens) (UniProt O14656)
# Test: torsin A binders from cell lysate, primary screen, small-molecule microarray, wild-type, 635/667 nm (AID 1149)
# Details: COS7 hTOR1A-WT lysate, 635 nm fluorescence, higher = more signal
# Chain of Torsin-1A (Homo sapiens) (O14656 whole entry, looked up): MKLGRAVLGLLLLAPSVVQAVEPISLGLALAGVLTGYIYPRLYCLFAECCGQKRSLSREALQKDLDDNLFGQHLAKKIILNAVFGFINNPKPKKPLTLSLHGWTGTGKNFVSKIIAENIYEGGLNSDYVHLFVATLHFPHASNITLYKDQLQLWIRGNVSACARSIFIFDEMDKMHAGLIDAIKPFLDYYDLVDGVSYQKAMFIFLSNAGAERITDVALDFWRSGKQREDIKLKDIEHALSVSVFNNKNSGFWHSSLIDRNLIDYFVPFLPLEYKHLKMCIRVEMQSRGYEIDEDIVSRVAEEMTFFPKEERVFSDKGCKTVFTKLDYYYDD
row,Structure (SMILES),composite z-score
1,C[N+](C)(C)CCCCNC(=O)[C@H]1C[C@H]2C(=O)N[C@@H](Cc3ccccc3)C(=O)N2[C@H]1c1ccc(O)cc1,0.81
2,[N-]=[N+]=NCc1ccccc1C[C@]1(C(=O)N2CCOCC2)N=C(c2ccc(OCCCO)cc2)O[C@H]1c1ccccc1N=[N+]=[N-],1.49
3,CC(=O)NCCCC[C@@H]1NC(=O)[C@@H]2C[C@H](C(=O)NCCCCN(C)C)[C@H](c3cccc(OCCO)c3)N2C1=O,-1.28
4,COc1ccc(C(O)C2C=CC3C(=O)N(c4ccccc4)C(=O)C3N2Nc2ccc(C(C)C)cc2)cc1OCc1ccccc1 (configuration not stated),0.385
5,[N-]=[N+]=Nc1ccccc1[C@H]1OC(c2ccc(OCCCO)cc2)=N[C@@]1(Cc1ccccc1)C(=O)O,0.395
6,O=C(NCc1ccccc1)[C@@]1(Cc2ccccc2)N=C(c2ccc(OCCCO)cc2)O[C@H]1c1ccccc1,0.924
7,CCOC1=C2C(CN(S(=O)(=O)c3ccc(C)cc3)C2c2ccc(C)cc2)C2C(=O)N(c3ccccc3)C(=O)C2C1 (configuration not stated),-0.196
8,CCOC(=O)C[C@H]1[C@H](OC(=O)c2ccc(C(=O)c3ccccc3)cc2)[C@@H](NC(=O)c2ccc(-c3ccccc3)cc2)c2cc(OCCCO)ccc2N1C(=O)c1ccccc1,0.117
9,COCCOC(=O)N1C(=O)[C@@]2(c3cc(C#Cc4ccc(OC)cc4)ccc31)[C@H](c1ccc(O)cc1)N1[C@H](c3ccccc3)[C@H](c3ccccc3)OC(=O)[C@H]1[C@@H]2C(=O)NC[C@H](O)c1ccccc1,0.105
10,COc1ccc(C(=O)O[C@H]2CC[C@]3(C)C4=C(CCC3C2(C)C)[C@]2(C)CC[C@H]([C@H](C)CCCC(C)C)[C@@]2(C)CC4)cc1 (some centres not stated),0.344
11,COc1ccc(C(=O)Nc2ccc(CN3C(=O)[C@@]4(O[C@@H](CCn5cc([C@H](O)c6ccccc6)nn5)[C@H]([Si](C)(C)c5ccc(OC)cc5)[C@H]4C)c4ccccc43)cc2)cc1,0.253
12,O=C1c2ccccc2[C@@]2(Cc3ccccc3N(CCN3CCOCC3)C2=O)[C@H](c2ccc(CO)cc2)N1Cc1ccccc1,0.437
13,CC[C@@H]1C=C(C(=O)O)[C@H](c2ccco2)N1S(=O)(=O)c1ccc(C)cc1,-0.282
14,O=C1OCCC/C=C\[C@H]2OC34C=CCN(CCN5CCOCC5)C(=O)[C@H]3N(CCCO)C(=O)[C@@H]4C12 (some centres not stated),-0.222
15,COC(=O)[C@@]1(Cc2ccccc2)[C@H]2c3cc(C(=O)N4CCCC4)n(Cc4nc5ccccc5[nH]4)c3C[C@H]2CN1C(=O)c1ccccc1,0.746
16,CC(C)c1ccc(NN2C(C(O)C(c3ccccc3)c3ccccc3)C=CC3C(=O)N(c4ccccc4)C(=O)C32)cc1 (configuration not stated),0.792
17,C#CCN(Cc1ccccc1Br)C(/C=C/c1ccccc1)CO (configuration not stated),0.0428
18,O=C1C2C=CC(C(O)c3c(F)cccc3Cl)N(Nc3ccccc3)C2C(=O)N1c1ccccc1 (configuration not stated),0.463

row,Structure (SMILES),composite z-score
1,NC(=O)[C@@H]1[C@H]2C(=O)O[C@H](c3ccccc3)[C@H](c3ccccc3)N2[C@H](c2ccc(O)cc2)[C@@]12C(=O)Nc1ccc(C#CC3(O)CCCCCC3)cc12,0.398
2,CCOC(=O)C[C@H]1[C@H](OC(=O)Cc2ccc3c(c2)OCO3)[C@@H](NC(=O)c2ccc3ccccc3c2)c2cc(OCCCO)ccc2N1C(=O)c1ccccc1,0.0289
3,CN(C)C(=O)[C@]1(Cc2ccccc2N=[N+]=[N-])N=C(c2ccc(OCCCO)cc2)O[C@@H]1c1ccccc1,-0.09
4,COC(=O)c1c(CC[C@@H](CO)NC(=O)N[C@@H](C)Cn2cc(C3(O)CCCCC3)nn2)oc(C(C)=O)c1C(=O)OC,1.07
5,O=C1C2C=CC(C(O)c3ccc(F)cc3)N(Nc3ccccc3F)C2C(=O)N1c1ccccc1 (configuration not stated),0.0654
6,O=C(c1ccccc1)N1Cc2ccccc2[C@@H]2OC(c3ccc(OCCCO)cc3)=N[C@]2(Cc2ccccc2)C1=O,0.236
7,C=C(COC)/C(=C/C[C@H](OC(=O)c1ccncc1)c1ccc(OCCO)cc1)c1cnc2ccccc2c1,1.27
8,COCCOC(=O)N1C(=O)[C@@]2(c3cc(C#CCNC(N)=O)ccc31)[C@H](C(=O)NC[C@H](O)c1ccccc1)[C@H]1C(=O)O[C@H](c3ccccc3)[C@H](c3ccccc3)N1[C@@H]2c1ccccc1OCCO,0.403
9,COc1ccc([C@H]2C[C@H]3C(Br)=C[C@@H]2C(=O)[C@]32CO2)cc1,-0.0733
10,C=CCOC(=O)[C@@H]1[C@H]2C(=O)O[C@H](c3ccccc3)[C@H](c3ccccc3)N2[C@H](c2ccc(OCCOC(=O)[C@@H]3C[C@@H]4C(=O)N[C@@H](Cc5ccccc5)C(=O)N4[C@@H]3c3ccc(O)cc3)cc2)[C@@]12C(=O)Nc1ccc(I)cc12,0.521
11,O=C1OCC=C[C@H]2OC34C=CCN(c5ccc6ccccc6c5)C(=O)[C@H]3N(CCCCCCO)C(=O)[C@@H]4[C@@H]12 (some centres not stated),1.62
12,[N-]=[N+]=Nc1ccccc1C[C@]1(C(N)=O)N=C(c2ccc(OCCCO)cc2)O[C@H]1c1ccccc1,0.644
13,O=C1OCCC/C=C\[C@H]2OC34C=CCN(Cn5nnc6ccccc65)C(=O)[C@H]3N(CCO)C(=O)[C@@H]4C12 (some centres not stated),-2.75
14,COc1cc2c(cc1OC)CN(C(=O)[C@H]1[C@@H]3C(=O)O[C@@H](c4ccccc4)[C@@H](c4ccccc4)N3[C@@H](c3ccc(O)cc3)[C@]13C(=O)Nc1ccc(C#CC4=CCCCC4)cc13)CC2,0.302
15,Cc1ccc(S[C@]2(C(=O)NCC(C)C)CC(=O)N(Cc3cc(C(F)(F)F)cc(C(F)(F)F)c3)[C@@H]2c2ccc(CO)cc2I)cc1,-1.72
16,CCCC[C@@H]1C[C@H]1[C@@H](NC(=O)c1ccco1)c1ccc(C(=O)OC)cc1,-0.708
17,O=C1O[C@H](c2ccccc2)[C@H](c2ccccc2)N2[C@H]1[C@@H](C(=O)O)[C@]1(C(=O)Nc3ccc(C#CC4=CCCCC4)cc31)[C@H]2c1ccccc1OCCO,0.849
18,CC(=O)N1Cc2ccccc2C[C@@]2(COC(c3ccc(OCCCO)cc3)=N2)C1=O,0.135
